# Reference: PubChem BioAssay
# Active and inactive are the calls of the source.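 The calls were made as follows, unless noted: active = inhibition of the reporter signal at or above 50%; inactive = inhibition below 50%.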
# What was measured:
# [1] = inhibitors of TNFa-induced NFkB p65 translocation, primary screen, imaging, HUVEC, MLSMR starter and 10KST1 sets (AID 438;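 active = inhibition above 20% together with a positive visual image hit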;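 also: compound added about 3h40 before a 20 min TNFalpha stimulation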;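 as to inhibition: signal is the nuclear over cytoplasmic p65 intensity ratio per well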); settings: HUVEC TNFa-induced p65 nuclear translocation; cell count: measured here: nuclei count (cytotoxicity indicator), at 2.08 µM; inhibition: at 2 µM, stronger effect = higher value, 0% TNFa-plus-vehicle, 100% no-TNFa wells
# [2] = reduction of polyQ htt aggregates in cells – imaging, exon1htt(103Q)mCFP cells, high-content imaging, primary screen (AID 483;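 active = visual image review flags a hit and inhibition of aggregation exceeds 20%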;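 also: compound exposure lasted 3 days before fixation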;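 as to nuclei count: percent of the per-plate median nuclei count of sample wells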); settings: exon1htt(103Q)mCFP cell line, aggregate imaging, at 2 µM; inhibition of aggregation: stronger effect = higher value; nuclei count: measured here: cell count, toxicity
# [3] = endothelial E-selectin expression blockers – imaging, HUVEC, immunofluorescence, MLSMR starter and 10KST1 sets, primary screen (AID 487;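 active = visually confirmed hit in the image check and inhibition above 20%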;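 as to inhibition: signal is fraction of cell area covered by stained E-selectin grains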;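 as to nuclei count: 100% = median nuclei count of all wells on the same plate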); settings: HUVEC TNFalpha-induced E-selectin immunofluorescence imaging, at 2 µM; inhibition: stronger effect = higher value; nuclei count: measured here: cell number, toxicity
# [4] = target: Voltage-gated potassium channel subunit beta-2 (Rattus norvegicus) (UniProt P62483); assay: inhibitors of rat Kvbeta2 reductase activity – biochemical, NADPH fluorescence, primary screen (AID 622;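 active = fluorescence slope higher than the sample average by over 3 SD, cut at about -0.22 in these data, passing the limit was not always enough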;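 also: slope of raw intensity against log time taken from 70 to 1610 s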); settings: recombinant KvBeta, 4-cyanobenzaldehyde reduction, at 10 µM, stronger effect = higher value
# Chain of Voltage-gated potassium channel subunit beta-2 (Rattus norvegicus) (P62483 whole entry, looked up): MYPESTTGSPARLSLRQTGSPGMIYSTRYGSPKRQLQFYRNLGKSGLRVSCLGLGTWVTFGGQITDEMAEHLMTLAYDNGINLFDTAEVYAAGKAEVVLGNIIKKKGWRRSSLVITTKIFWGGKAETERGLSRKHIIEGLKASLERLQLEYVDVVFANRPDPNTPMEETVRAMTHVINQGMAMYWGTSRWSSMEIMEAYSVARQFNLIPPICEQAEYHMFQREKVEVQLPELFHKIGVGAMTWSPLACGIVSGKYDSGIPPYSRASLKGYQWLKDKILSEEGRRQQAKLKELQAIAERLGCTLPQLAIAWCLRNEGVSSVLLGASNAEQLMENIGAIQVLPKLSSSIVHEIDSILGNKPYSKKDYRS
# [5] = target: Voltage-gated potassium channel subunit beta-2 (Rattus norvegicus) (UniProt P62483); assay: enhancers of rat Kvbeta2 NADPH turnover – biochemical, NADPH fluorescence, primary screen (AID 623;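 active = NADPH fluorescence slope more negative than the mean of all samples by about 3 SD, 99.7% confidence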;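 also: fluorescence intensity change per second fitted from 20 to 320 s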); settings: Recombinant KvBeta, NADPH fluorescence decrease slope, 10 min; at 10 µM; stronger effect = lower value
# [6] = target: Alpha-2C adrenergic receptor (Homo sapiens) (UniProt P18825); assay: compounds altering alpha2C-coupled GIRK flux – cell-based, HEK293 alpha2C/GIRK1/2, thallium flux, primary screen (AID 624;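 active = fluorescence slope after compound addition differing from the mean of all screened samples at 99.7% confidence, in either direction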;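 also: slope of fluorescence ratio to pre-addition baseline per second over 15 to 24 s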); settings: thallium flux BTC fluorescence, at 10 µM, actives lie on both sides
# Chain of Alpha-2C adrenergic receptor (Homo sapiens) (P18825 whole entry, looked up): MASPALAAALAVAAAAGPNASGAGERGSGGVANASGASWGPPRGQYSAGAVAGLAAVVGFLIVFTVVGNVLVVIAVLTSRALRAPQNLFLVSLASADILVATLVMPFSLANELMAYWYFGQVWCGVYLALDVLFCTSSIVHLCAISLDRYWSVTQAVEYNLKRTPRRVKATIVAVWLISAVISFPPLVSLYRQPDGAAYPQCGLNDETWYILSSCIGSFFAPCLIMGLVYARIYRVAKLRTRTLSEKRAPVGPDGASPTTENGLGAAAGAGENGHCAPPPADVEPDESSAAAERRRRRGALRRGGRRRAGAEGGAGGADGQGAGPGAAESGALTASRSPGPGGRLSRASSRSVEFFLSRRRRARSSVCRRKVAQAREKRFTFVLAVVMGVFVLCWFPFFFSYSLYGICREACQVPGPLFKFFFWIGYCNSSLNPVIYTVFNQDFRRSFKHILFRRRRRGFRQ
# [7] = blockers of RIG-like receptor reporter activation – cell-based, Sendai virus stimulus, luciferase, 10K MLSCN set, TLR/RLR signaling modifier project, primary screen (AID 602276;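 active = inhibition at or above 50% at 10 µM; inactive = inhibition below 50%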;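 also: firefly luciferase from ISG56 promoter only with Renilla not read in this screen; 0% = Sendai virus plus DMSO and 100% = medium plus DMSO without virus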); settings: HEK293 RL24 IRF3 luciferase reporter, at 10 µM, stronger effect = higher value
# [8] = TLR3 IRF3 reporter activation blockers – cell-based, poly I:C stimulus, luciferase, 10K MLSCN set, primary screen (AID 602277); settings: HEK293-TLR3 RL24 IRF3 luciferase reporter, at 10 µM, stronger effect = higher value
smiles,measurement,setting,value
CCOc1ccc(S(=O)(=O)n2nc(C)cc2C)c2ccccc12,cell count,[1],355
same,inhibition,[1],-5.4% (inactive)
same,inhibition of aggregation,[2],0.3% (inactive)
same,nuclei count,[2],108%
same,inhibition,[3],-52.3% (inactive)
same,nuclei count,[3],115%
same,fluorescence slope,[4],-0.347 (inactive)
same,NADPH fluorescence slope,[5],2e-05 (inactive)
same,slope,[6],0.00571 (inactive)
same,inhibition,[7],-0.884% (inactive)
same,inhibition,[8],-17.2% (inactive)
N#Cc1nc(-c2ccco2)oc1NCc1ccco1,cell count,[1],658
same,inhibition,[1],-9.1% (inactive)
same,inhibition of aggregation,[2],-10.1% (inactive)
same,nuclei count,[2],120%
same,inhibition,[3],-12.2% (inactive)
same,nuclei count,[3],98.2%
same,fluorescence slope,[4],-0.375 (inactive)
same,NADPH fluorescence slope,[5],5.2e-05 (inactive)
same,slope,[6],0.00582 (inactive)
same,inhibition,[7],-2.68% (inactive)
same,inhibition,[8],-30.9% (inactive)
O=C(Nc1ccc(Cl)c(C(F)(F)F)c1)N1CCCC(O)C1 (stereo not drawn),cell count,[1],356
same,inhibition,[1],4.5% (inactive)
same,inhibition of aggregation,[2],-4.8% (inactive)
same,nuclei count,[2],106%
same,inhibition,[3],-50.8% (inactive)
same,nuclei count,[3],107%
same,fluorescence slope,[4],-0.453 (inactive)
same,NADPH fluorescence slope,[5],2.2e-05 (inactive)
same,slope,[6],0.00599 (inactive)
same,inhibition,[7],1.7% (inactive)
same,inhibition,[8],-22.3% (inactive)
O=C(NC1CCCC1)C(c1cccs1)N(Cc1ccco1)C(=O)Cn1nnc(-c2cccs2)n1 (stereo not drawn),cell count,[1],482
same,inhibition,[1],-3.3% (inactive)
same,inhibition of aggregation,[2],-7.1% (inactive)
same,nuclei count,[2],102%
same,inhibition,[3],3.8% (inactive)
same,nuclei count,[3],101%
same,fluorescence slope,[4],-0.487 (inactive)
same,NADPH fluorescence slope,[5],-3.1e-05 (inactive)
same,slope,[6],0.00489 (inactive)
same,inhibition,[7],20.2% (inactive)
same,inhibition,[8],23.1% (inactive)
Cc1cc(C)c2c(=O)n(CC(=O)NCCCN3CCOCC3)sc2n1,cell count,[1],594
same,inhibition,[1],8.2% (inactive)
same,inhibition of aggregation,[2],1.1% (inactive)
same,nuclei count,[2],118%
same,inhibition,[3],36.7% (inactive)
same,nuclei count,[3],106%
same,fluorescence slope,[4],-0.548 (inactive)
same,NADPH fluorescence slope,[5],-3.1e-05 (inactive)
same,slope,[6],0.00687 (inactive)
same,inhibition,[7],10.4% (inactive)
same,inhibition,[8],40.4% (inactive)
COc1ccc(-n2ccnc2SCC(=O)NCc2ccc3c(c2)OCO3)cc1,cell count,[1],495
same,inhibition,[1],0.2% (inactive)
same,inhibition of aggregation,[2],-17.1% (inactive)
same,nuclei count,[2],110%
same,inhibition,[3],-80% (inactive)
same,nuclei count,[3],123%
same,fluorescence slope,[4],-0.596 (inactive)
same,NADPH fluorescence slope,[5],-2.8e-06 (inactive)
same,slope,[6],0.006 (inactive)
same,inhibition,[7],11.9% (inactive)
same,inhibition,[8],32.1% (inactive)
CC1CCN(c2nc3c(c(=O)[nH]c(=O)n3C)n2CCSc2ncccn2)CC1,cell count,[1],548
same,inhibition,[1],0.8% (inactive)
same,inhibition of aggregation,[2],-8.6% (inactive)
same,nuclei count,[2],83.9%
same,inhibition,[3],-15.9% (inactive)
same,nuclei count,[3],118%
same,fluorescence slope,[4],-0.43 (inactive)
same,NADPH fluorescence slope,[5],-8.7e-05 (inactive)
same,slope,[6],0.00584 (inactive)
same,inhibition,[7],8.83% (inactive)
same,inhibition,[8],24.8% (inactive)
CCOc1cc(CN2CCN(C(=O)c3ccco3)CC2)ccc1OC,cell count,[1],403
same,inhibition,[1],-3% (inactive)
same,inhibition of aggregation,[2],8.5% (inactive)
same,nuclei count,[2],88.9%
same,inhibition,[3],44.9% (inactive)
same,nuclei count,[3],104%
same,fluorescence slope,[4],-0.33 (inactive)
same,NADPH fluorescence slope,[5],-1.5e-05 (inactive)
same,slope,[6],0.00559 (inactive)
same,inhibition,[7],11.7% (inactive)
same,inhibition,[8],21.2% (inactive)
Cc1c(NC(=O)CSc2nnc3sc4ccccc4n23)c(=O)n(-c2ccccc2)n1C,cell count,[1],655
same,inhibition,[1],1% (inactive)
same,inhibition of aggregation,[2],16.2% (inactive)
same,nuclei count,[2],98.3%
same,inhibition,[3],-24.3% (inactive)
same,nuclei count,[3],101%
same,fluorescence slope,[4],-0.555 (inactive)
same,NADPH fluorescence slope,[5],6.7e-05 (inactive)
same,slope,[6],0.00649 (inactive)
same,inhibition,[7],19.4% (inactive)
same,inhibition,[8],24.6% (inactive)
COC(C)(C)c1cc(C(C)(C)C)nc(N)n1,cell count,[1],433
same,inhibition,[1],12% (inactive)
same,inhibition of aggregation,[2],9.5% (inactive)
same,nuclei count,[2],103%
same,inhibition,[3],-28.8% (inactive)
same,nuclei count,[3],129%
same,fluorescence slope,[4],-0.385 (inactive)
same,NADPH fluorescence slope,[5],-7.8e-05 (inactive)
same,slope,[6],0.00615 (inactive)
same,inhibition,[7],6.59% (inactive)
same,inhibition,[8],24.6% (inactive)
O=C(Nc1nc(-c2cccs2)cs1)c1cccc(S(=O)(=O)N2CCCCC2)c1,cell count,[1],503
same,inhibition,[1],0% (inactive)
same,inhibition of aggregation,[2],-5.4% (inactive)
same,nuclei count,[2],110%
same,inhibition,[3],-108% (inactive)
same,nuclei count,[3],124%
same,fluorescence slope,[4],-0.479 (inactive)
same,NADPH fluorescence slope,[5],-2.5e-05 (inactive)
same,slope,[6],0.00684 (inactive)
same,inhibition,[7],6.17% (inactive)
same,inhibition,[8],-7.26% (inactive)
CCOc1cc(C(=O)N(C)c2ccccc2)cc(OCC)c1OCC,cell count,[1],314
same,inhibition,[1],5.5% (inactive)
same,inhibition of aggregation,[2],17.8% (inactive)
same,nuclei count,[2],97.5%
same,inhibition,[3],5.8% (inactive)
same,nuclei count,[3],86.2%
same,fluorescence slope,[4],-0.368 (inactive)
same,NADPH fluorescence slope,[5],-3.2e-05 (inactive)
same,slope,[6],0.00526 (inactive)
same,inhibition,[7],18.6% (inactive)
same,inhibition,[8],32.8% (inactive)
Cc1ccc(N=Cc2ccc[nH]2)c(O)c1,cell count,[1],438
same,inhibition,[1],4.9% (inactive)
same,inhibition of aggregation,[2],18.3% (inactive)
same,nuclei count,[2],108%
same,inhibition,[3],7% (inactive)
same,nuclei count,[3],112%
same,fluorescence slope,[4],-0.373 (inactive)
same,NADPH fluorescence slope,[5],-2.1e-06 (inactive)
same,slope,[6],0.0076 (inactive)
same,inhibition,[7],-10% (inactive)
same,inhibition,[8],-22.4% (inactive)
